From PubChem BioAssay
KB-3-1 cytotox – kills parental KB-3-1 adenocarcinoma cells. KB-3-1 viability, CellTiter-Glo ATP luminescence, 72 h. Potency, µM (highest dose often 46.1 µM), hits mostly cytotoxic. 1.4% of 400,000 active; note: potency is the fitted concentration of half-maximal effect; % is set by controls: 0 for no effect and ±100 for the full control effect; nearly all actives have a fitted effect of over 60% in size
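Parental KB-3-1 adenocarcinoma cells in phenol-red-free DMEM with 10% FBS were pin-treated with compounds at several concentrations, incubated 72 h at 37 °C, and viability read by CellTiter-Glo luminescence; concentration-effect curves were fitted after normalization.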
SW480 rereplic – induces DNA re-replication in SW480 colon adenocarcinoma cells; SW480 DNA re-replication, Hoechst DNA content imaging, 48 h; Potency, µM (doses to about 46.1 µM), for the others: top-dose re-replication activation, usual class: activators; 1.8% of 340,000 active; note: potency is the fitted concentration of half-maximal effect; % of control where 0% means no effect; nearly all actives have a fitted effect of over 55% in size
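Treated cells incubate 48 hr (37 C, 5% CO2), are stained 40 min with Hoechst, and nuclear fluorescence is enumerated; a rise in nuclei with high DNA signal marks re-replication.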
S-ASM inh – inhibitors of human secretory acid sphingomyelinase; P17405; Potency, µM (series often up to 57.5 µM), for inactives: at the top dose activity change, negative = inhibition, actives largely listed as inhibitors; placental ASM, HMU-PC fluorogenic substrate, 60 min; 0.006% of 340,000 active; AID 504937; note: potency is the fitted concentration of half-maximal effect
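Fluorogenic HMU-PC substrate (9 uM final) is turned over by placental ASM in 60 min at 37 C after a 10 min compound preincubation. Reaction ended by alkaline stop (pH 10), with fluorescence read at 386/447 nm.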
KB-V1 MDR tox – kills drug-selected multidrug resistant KB-V1 cells. KB-V1 MDR cells viability, CellTiter-Glo, 72 h. Potency, µM (top dose mostly 46.1 µM), most hits filed as cytotoxic. 3.4% of 400,000 active; note: potency is the fitted concentration of half-maximal effect; % is set by controls: 0 for no effect and ±100 for the full control effect; nearly all actives have a fitted effect of over 60% in size
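Luminescent ATP read-out (CellTiter-Glo, 10 min) measures survival of drug-selected KB-V1 MDR cells after 72 h, 37 degrees C compound exposure. Medium: phenol-red-free DMEM, 10% FBS. Values from fitted concentration-response curves.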
MCF10A rerep – inducers of DNA re-replication in MCF 10A breast cells | MCF 10A DNA re-replication, Hoechst nuclear intensity, 48 h | 2.9% of 350,000 active | Potency, µM (top dose mostly 46.1 µM), for inactives: at the top dose activity, positive = re-replication, most hits filed as activators | AID 624296; note: potency is the fitted concentration of half-maximal effect; % of control where 0% means no effect; nearly all actives have a fitted effect of over 50% in size
Giardia killer – Giardia lamblia killing; activity change, % at 7.66 µM, hits read low; 0.15% of 340,000 active; Giardia lamblia trophozoite viability; in the data active = activity change below about -80%; inconclusive = between about -30% and that limit;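 note: parasites exposed to compound for two days anaerobically before the ATP read; % is set by controls: 0 for no effect and ±100 for the full control effect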
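Trophozoites 100 cells/well + cpd; 48 hrs, 37 deg C, anaerobic. ATPLite 1-Step added, 15-30 min RT, luminescence read (ATP-based viability).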
* hit, by the source's call; i = inactive; ? = inconclusive; · = not tested or not shown; ! = repeats disagree. Only some compounds are listed: those with a hit (about 6.9% of all), similar ones and a draw of the others. Unless noted, calls come from the whole dose curve; as a rule, active = well fitted curve in the direction sought with a large enough effect; inconclusive = small, poorly fitted or top-dose-only effect, or another doubt; inactive = no such curve, though single readings can be large; an effect the other way counts as inactive or inconclusive.

SMILES | KB-3-1 cytotox | SW480 rereplic | S-ASM inh | KB-V1 MDR tox | MCF10A rerep | Giardia killer
CCN(CC)CCNC(=O)/C(=C/c1cn(CC)c2ccccc12)NC(=O)c1cc(OC)c(OC)c(OC)c1 | i | -21% | 3% | i | 0.65µM* | -21
CCOc1ccc(C(=O)C(CCC(CN(C)C)C(=O)c2ccc(OCC)cc2)CN(C)C)cc1 (centres undefined) | ? | 3.7µM* | -4% | i | ? | -9
COc1cc(-c2cc(O)c(-c3ccc4ccccc4n3)c(=O)[nH]2)cc(OC)c1OC | ? | 21µM* | 50% | ? | 12µM* | -2
CSc1nnc2c3ccccc3n(CCc3ccccc3)c2n1 | 9.2µM* | ? | -18% | i | ? | -9
NC(=O)Nc1ccc(/C=C2\C=Cc3ccccc32)cc1 | ? | · | · | i | · | ·
CC(C)Cc1ccc(C(C)CC2=CCC(CN(C)C)C2=O)cc1 (centres undefined) | ? | ? | 1% | ? | 6.5µM* | -15
COc1ccc(C(C)=O)cc1Cn1c(C)c(C(=O)NCc2cccc(Cl)c2)sc1=O | i | · | · | ? | · | ·
CS(=O)(=O)c1ccc(S(=O)CC(=O)Oc2ccc(Cl)cc2)c([N+](=O)[O-])c1 (centres undefined) | 21µM* | 6.5µM* | -1% | ? | 4.6µM* | 11
Nc1nc(NCCc2ccccc2)nc(NCc2ccccc2)c1[N+](=O)[O-] | ? | 9% | -23% | i | 4% | 3
CCC(=O)N1N=C(c2ccccc2)CC1c1ccc([N+](=O)[O-])cc1 (centres undefined) | i | ? | 0% | 15µM* | 12% | 11
COc1cc(OC)cc(C(=O)Nc2nnc(Cc3ccc(OC)c(OC)c3)s2)c1 | i | -1% | 5% | i | 4% | -5
NC(=S)N/N=C/c1ccccc1 | i | 3% | 5% | i | 3% | -11
COc1ccccc1CC1(C)C(=O)Nc2c(Cl)cccc21 (centres undefined) | i | · | · | i | · | ·
Cc1cccc(OCCNC(=O)c2ccc(Oc3ccc(C(F)(F)F)cc3[N+](=O)[O-])cc2)c1 | i | 1% | -1% | i | 7% | 3
COc1ccc(NC(=O)C2=CC(c3ccc4c(c3)OCO4)=NS(=O)(=O)N2C)cc1 | i | · | · | i | · | ·
COc1ccc(OC)c(/C=C/C(=O)OCC(=O)N2CCCC2)c1 | i | 1% | 435% | i | -4% | ?
O=C(NCC1CC1)c1ccc2nc(-c3ccoc3)c(-c3ccoc3)nc2c1 | i | · | · | i | · | -5
COC(=O)Cn1c(=NC(=O)c2cc(-c3cccs3)nc3ccccc23)sc2cc(S(N)(=O)=O)ccc21 | i | ? | 253% | ? | 7.3µM* | 2
CS(=O)(=O)N1CCN(Cc2cc3nc(-c4cccc5[nH]ncc45)nc(N4CCOCC4)c3s2)CC1 | 5µM* | · | · | ? | · | ·
Cc1c(Cc2ccccc2)c(=O)n2c([nH]c3ccccc32)c1C#N | ? | -16% | i | 13µM* | 14% | -23
CCOc1ccc2nc(NCCCO)[nH]c2c1 | i | -1% | 3% | i | 10% | -2
COc1ccc(N2CCN(C(=O)COC(=O)CCOc3ccccc3C)CC2)cc1 | i | -35% | -3% | i | -2% | -13
O=C(c1cc(-c2ccccc2)nc2ccccc12)N1CCc2ccccc2C1 | ? | -8% | -7% | 18µM* | 14% | 3
CCCCCCCCCCN(CCCCCCCCCC)c1ccccc1 | i | · | · | i | · | ·
CC(=O)Nc1ccc(-c2ccnc3c2CC(C(=O)Nc2ccc(C(C)C)cc2)O3)cc1 (centres undefined) | i | · | · | ? | · | ·
CC(=O)c1ccc(NC(=O)c2ccc3c(c2)N(Cc2cccc(Cl)c2)C(=O)c2ccccc2S3(=O)=O)cc1 | i | · | · | i | · | ·
Nc1c(C(=O)NC2CC2)c2nc3ccccc3nc2n1-c1ccc2c(c1)OCO2 | i | ? | 447% | i | 2.9µM* | 15
